Drawing on PubChem BioAssay AID1903 (Southern Research Specialized Biocontainment Screening …, 2009), this text covers inhibition for 60 molecules.

Molecules are shown by their SMILES. Values joined by “and” are separate entries in the source; they are usually repeats but may differ in a detail not shown here. Equal values may be shown once. Out of some 310,000 compounds screened, about 1,200 (0.39%) were called active. No rule for the calls is given here. Only a sample is shown. Results with a measured potency or affinity are listed apart.

For the test, the target named is Large T antigen (Simian virus 40) (UniProt P03070). The experiment in a line: TAg ATPase/helicase activity blockers – biochemical (AID 1903). To be noted: SV40 large T antigen ATPase/helicase inhibition assay; at 20 µM; active compounds read high.
Chain of Large T antigen (Simian virus 40) (P03070 whole entry, looked up): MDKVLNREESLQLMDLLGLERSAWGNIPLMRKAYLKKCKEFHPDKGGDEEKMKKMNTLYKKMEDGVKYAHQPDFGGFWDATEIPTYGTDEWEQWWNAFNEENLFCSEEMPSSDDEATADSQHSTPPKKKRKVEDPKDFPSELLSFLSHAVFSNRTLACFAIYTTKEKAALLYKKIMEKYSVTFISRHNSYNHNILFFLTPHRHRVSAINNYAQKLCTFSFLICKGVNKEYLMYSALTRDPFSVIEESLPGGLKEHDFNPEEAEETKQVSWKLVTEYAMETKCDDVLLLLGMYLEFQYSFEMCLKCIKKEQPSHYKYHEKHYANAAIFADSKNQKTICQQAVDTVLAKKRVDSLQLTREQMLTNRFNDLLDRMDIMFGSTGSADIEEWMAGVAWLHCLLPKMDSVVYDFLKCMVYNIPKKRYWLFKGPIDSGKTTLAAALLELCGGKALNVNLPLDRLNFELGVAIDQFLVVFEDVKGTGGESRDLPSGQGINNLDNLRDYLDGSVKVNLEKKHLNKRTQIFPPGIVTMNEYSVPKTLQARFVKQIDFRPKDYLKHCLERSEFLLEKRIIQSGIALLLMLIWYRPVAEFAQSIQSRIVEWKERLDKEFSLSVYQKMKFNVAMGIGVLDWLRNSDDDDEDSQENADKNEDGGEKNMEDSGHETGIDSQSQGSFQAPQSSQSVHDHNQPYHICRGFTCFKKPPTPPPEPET
For the molecule `Nc1ccc(C(=O)O)cc1`, the inhibition (commonly the change of the read-out against control, counted positive when it falls) was 4.17% (inactive) and 15.4% (inactive) and 26% (inactive).
In the case of `O=C(O)c1ccc(C(=O)C(=O)c2ccccc2)cc1` it was 13.3% (inactive); in that of `Cc1cc(NC(=O)CCC(=O)N(Cc2ccccc2)C(C(=O)NC2CCCC2)c2ccco2)no1` (stereo not given), 10.2% (inactive); in that of `O=C(CS(=O)CC(=O)Nc1ccccc1-c1ccccc1)Nc1ccc(F)cc1` (stereo not given), 6.05% (inactive).
In the case of `Cc1ccc(Cn2c(=O)c3ccccc3n3c(CCC(=O)NCCN4CCOCC4)nnc23)cc1` it was 3.95% (inactive).
For `Cn1c(/C(C#N)=C/c2cccc(O)c2)nc2ccccc21` the value was 12.6% (inactive).
In the case of `COc1cc(/C=C(\C#N)c2ccccn2)ccc1OCc1ccc(Cl)cc1`, the inhibition was 12.1% (inactive).
On to `COc1cc(/C=C(\C#N)c2ccccn2)ccc1OCc1ccccc1`, for which the inhibition is 4.85% (inactive).
For `Cn1c(/C(C#N)=C/c2ccc(O)cc2)nc2ccccc21` the value was 9.77% (inactive); for `O=C(C1CCN(S(=O)(=O)c2cccnc2)CC1)N1CCN(c2cccc(Cl)c2)CC1`, 3.44% (inactive); for `Cc1ccc2c(NC(=O)C3CC3)c(C)ccc2n1`, 13.3% (inactive).
In the case of `O=C(CCNC(=O)N1CC(=O)Nc2ccccc21)NCc1cccc(Cl)c1` it was 8.76% (inactive); in that of `CCC(Sc1ccccc1C(=O)O)C(=O)O` (stereo not given), 1.42% (inactive).
For `O=C(O)c1ccccc1SSc1ccccc1C(=O)O`, the inhibition was 1.77% (inactive).
`CCOC(=O)C1CCN(C(=O)COc2cccc(C)c2)CC1`: the inhibition was 4.64% (inactive).
For `CCCCn1c(N)c(N(CC(C)C)C(=O)CSc2n[nH]c(-c3ccc(C)cc3)n2)c(=O)[nH]c1=O` the value was 13% (inactive); for `CCOC(=O)c1sc(NC(=O)c2cc3ccccc3o2)nc1C`, -6.17% (inactive).
For `CCC(=O)Nc1ccc(N2CCCCC2)c(C(=O)Nc2ccccc2C)c1` the value was 0.82% (inactive); for `Cc1ccccc1C(=O)Nc1ccccc1N1CCCCC1`, -0.09% (inactive); for `CCOC(=O)c1c(C)c(C(=O)Nc2ccc3c(c2)OCCO3)c(C)n1CC`, 0.47% (inactive).
For `Cc1ccc(NC(=S)c2ccc(N(C)C)cc2)cc1` the value was -10.2% (inactive); for `CCOC(=O)c1c(C)c(C(=O)Nc2ccccc2)c(C)n1CC`, 10.4% (inactive).
Consider `CCCCOC(=O)Nc1ccc(C(=O)OC)cc1`, for which the inhibition is 6.13% (inactive).
As for `CCCCOC(=O)Nc1ccc(C(N)=O)cc1`, the inhibition was 12.3% (inactive).
For `Cc1ccc(NC(N)=S)cc1` the value was 8.99% (inactive); for `COC(=O)C1=CN(Cc2ccccc2)C=C(C(=O)OC)C1c1ccc(OC)c(OC)c1`, 7.64% (inactive).
For `Cc1ccc(N(C(=O)CNC(=O)c2ccco2)C(C(=O)NC2CCCCC2)c2ccncc2)c(C)c1` (stereo not given) the value was 23.9% (inactive); for `COC(=O)c1c(-c2ccc(F)cc2)csc1NC(=O)C1CCCO1` (stereo not given), 12% (inactive); for `COc1ccc(-c2cc(=O)oc3cc(O)ccc23)cc1`, 7.73% (inactive).
For `COc1ccc(-c2cc(=O)oc3c(C)c(O)ccc23)cc1` the value was 6.62% (inactive).
Turning to `O=C(Nc1cccc2cccnc12)c1ccccc1Cl`, the inhibition was 1.03% (inactive).
For `CCc1ccccc1N1CSC2=C(C#N)C(c3cc(OC)c(OC)cc3OC)CC(=O)N2C1` (stereo not given) the value was 16.6% (inactive); for `COc1ccc(N2CSC3=C(C#N)C(c4cc(OC)c(OC)cc4OC)CC(=O)N3C2)c(OC)c1` (stereo not given), 61.9% (inactive); for `COc1ccc(OC)c(C2CC(=O)N3CN(c4cccc(Cl)c4C)CSC3=C2C#N)c1` (stereo not given), 45.4% (inactive).
On to `COc1cc(C2CC(=O)N3CN(c4ccccc4C)CSC3=C2C#N)cc(OC)c1OC` (stereo not given), for which the inhibition is -11.8% (inactive).
In the case of `COc1ccc(N2CSC3=C(C#N)C(c4cc(OC)ccc4OC)CC(=O)N3C2)c(OC)c1` (stereo not given) it was 34.1% (inactive).
For `COc1ccc(C2CC(=O)N3CN(c4ccc(C)c(Cl)c4)CSC3=C2C#N)cc1OC` (stereo not given) the value was 36.9% (inactive) and 28.8% (inactive); for `CC(C)C[C@H](NC(=O)c1nc[nH]c1C(=O)NCc1ccc(CNC(=O)OC(C)(C)C)cc1)C(=O)OC(C)(C)C`, 1.84% (inactive).
In the case of `CCOc1cc2[nH]c(=O)n(Cc3ccccc3)c(=O)c2cc1OCC`, the inhibition is 3.82% (inactive).
For `Cc1cc(C)c(C#N)c(N)n1` the value was 20.5% (inactive); for `COc1ccc(S(=O)(=O)N(CCc2ccccc2)CC(=O)NCCCO)cc1`, 6.27% (inactive); for `CN(C)S(=O)(=O)c1ccc(C(=O)Nc2ccn(C)n2)cc1`, 4.29% (inactive).
For `CS(=O)(=O)N(CC(=O)N1CCC(C(N)=O)CC1)Cc1ccc(Cl)c(Cl)c1` the value was 6.63% (inactive); for `COc1ccccc1Nc1nc(N)nc(CN2CCN(Cc3ccc4c(c3)OCO4)CC2)n1`, 11.3% (inactive); for `CC(SCC(=O)NC12CC3CC(CC(C3)C1)C2)C(=O)O` (stereo not given), 9.37% (inactive).
In the case of `Cc1ccc(-c2cc(C(F)(F)F)n3ncc(C(=O)N4CCN(C)CC4)c3n2)cc1` it was -2.21% (inactive); in that of `O=C(O)CC(C(=O)O)N1C(=O)/C(=C/C=C/c2ccco2)SC1=S` (stereo not given), 53.1% (inactive); in that of `CC(=C\c1ccccc1)/C=C1/SC(=S)N(C(C(=O)O)C(C)C)C1=O` (stereo not given), 18.4% (inactive).
As to `O=C(O)C(Cc1ccccc1)N1C(=O)/C(=C/c2ccccc2)SC1=S` (stereo not given), the inhibition was 16% (inactive).
For `CC(/C=C1\SC(=S)N(C(C(=O)O)C(C)C)C1=O)=C\c1ccccc1` (stereo not given) the value was 15.2% (inactive).
In the case of `CCc1ccc2c(CN3CCOCC3)cc(=O)oc2c1` it was 3.81% (inactive); in that of `COc1ccc(NC(=O)c2cc(-c3ccccc3)on2)cc1OC`, 6.07% (inactive); in that of `Cn1c(Oc2ccc(Cl)c3cccnc23)nc2c1c(=O)n(Cc1ccccc1Cl)c(=O)n2C`, 5.38% (inactive).
For `CCCC(C(=O)NC1CCCC1)N(CCN(CC)CC)C(=O)c1snc(C(N)=O)c1N` (stereo not given) the value was 7.08% (inactive).
For `CCS(=O)(=O)c1ncc(Cl)c(C(=O)Nc2ccc(C)cc2)n1`, the inhibition was 7.02% (inactive).
Regarding `CC1CCN(S(=O)(=O)c2ccc(NC(=O)c3ccncc3)cc2)CC1`, the inhibition was 7.49% (inactive).
In the case of `CCC1CCCCN1S(=O)(=O)c1ccc(NC(=O)c2cccnc2)cc1` (stereo not given) it was 16.2% (inactive); in that of `CC1CCCN(S(=O)(=O)c2ccc(NC(=O)CNC3CCCC3)cc2)C1` (stereo not given), 4.39% (inactive); in that of `CCC1CCCCN1S(=O)(=O)c1ccc(NC(=O)c2ccncc2)cc1` (stereo not given), -1.25% (inactive).
For `CCc1noc(C)c1C(=O)Nc1ccc(S(=O)(=O)N2CCCC(C)C2)cc1` (stereo not given) the value was 10% (inactive).
